What follows are molecules tested on CSNK1G2. Conditions: concentration: 1 μM, replicates: in singlicate; n = 1.
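Further: KINOMEscan kinase panel screen.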

SMILES	%Inh [%]
Clc1cc(Nc2ncnc3cc[nH]c23)ccc1OCc1ccccn1	11
O=C(Nc1ccccc1F)NC1CCN(c2ccnc(Nc3ccc(F)cc3)n2)C1 (stereo not drawn) [GSK1379722]	100
Cc1ccc(O)cc1Nc1cc(C(F)(F)F)nc2ccc(-c3ccncc3)cc12 [GW630823]	1
C[C@@H]1CCN(C(=O)CO)C[C@@H]1N(C)c1ncnc2[nH]ccc12	0
Cn1cc(-c2ccc3c(c2)CCN3C(=O)Cc2cccc(C(F)(F)F)c2)c2c(N)ncnc21 [GSK2606414]	0
Cl.Cn1ccc(-c2cccc(Nc3ccnc4cc(-c5nccs5)ccc34)c2)n1 [GW525701]	0
CCc1nc(-c2cccc(N(C)S(=O)(=O)c3ccccc3)c2)c(-c2ccnc(Nc3ccc(N4CCN(C(C)=O)CC4)nc3)n2)s1 [GSK1645895]	0
CN1CCC(n2cnc(-c3ccc(F)cc3)c2-c2ccnc(NC3CCNCC3)n2)CC1 [SB-229482]	0
Nc1nc(-c2cccnc2)c(-c2ccnc3ccccc23)s1 [GW684083]	0
O=C(CCO)NCCn1ccc2ncnc(Nc3ccc(Oc4cccc(C(F)(F)F)c4)c(Cl)c3)c21	0
O=C(NCCCN1CCCC1=O)c1cnc(NCc2cc(Cl)ccc2Cl)nc1NC1CCNCC1	0
Fc1ccc(Nc2nccc(-c3c(-c4ccc(Cl)cc4)nn4ncccc34)n2)cc1F [GW829058]	2
c1ccc(-c2ccc3c(-c4ccnc(Nc5ccc6c(c5)OCCO6)n4)cnn3n2)cc1 [GW818941]	11
O=C(Nc1ccccc1)Nc1ccc(Oc2ccc3nccn3n2)cc1	0
CN1c2ccc(-c3ccc(C(=O)NCCO)cc3)cc2-c2[nH]ncc2S1(=O)=O	0
CSc1ccc(NC2=C(c3ccccc3Cl)C(=O)NC2=O)cc1 [SB-342411]	0
CS(=O)(=O)CCNCc1nc(-c2ccc3ncnc(Nc4ccc(OCc5cccc(F)c5)c(Cl)c4)c3c2)cs1.Cl [GW583340]	0
Cl.c1ccc(Cn2ccc3cc(Nc4ncnc5ccccc45)ccc32)cc1 [GW275568]	0

SMILES	%Inh [%]
Nc1nccc2scc(-c3ccc4c(c3)CCN4C(=O)Cc3cc(F)ccc3F)c12 [GSK2587663]	0
Fc1cccc(COc2ccc(Nc3ncnc4sc(-c5ccc[nH]5)cc34)cc2Cl)c1 [GW707818]	3
Clc1ccc(-c2cc(-c3c[nH]nc3-c3ccccn3)ccn2)cc1 [GW681251]	0
Cc1cc(N2CCC(NS(=O)(=O)c3ccc(F)cc3)CC2)nc(Nc2cccc(C#N)c2)n1.O=C(O)C(F)(F)F [GSK1653537]	5
Cl.c1ccc(Cn2ncc3cc(Nc4ncnc5ccccc45)ccc32)cc1 [GW273749]	0
O=c1cc(N2CCOCC2)nc2n(Cc3cccc(Cl)c3)ccn12 [GSK2296823]	0
COc1ccc(NC(=O)c2ccc(-c3cc(-c4nnc(C)o4)ccc3C)cc2)cc1 [GW595885]	0
Cc1ccc(NC(=O)c2cccc(C#N)c2)cc1-c1ccc(C(=O)Nc2ccncc2)cc1 [GSK1398463]	1
FC(F)(F)c1ccc(-c2nn3ncccc3c2-c2ccnc(Nc3cccc(C(F)(F)F)c3)n2)cc1 [GW828205]	3
CCn1c(-c2ccncc2)nc2cnccc21 [SB-735216]	0
CC(C)(C)OC(=O)NC1CCCN(c2cc(-c3ccc4c(N)n[nH]c4c3)nc(N)n2)C1 (stereo not drawn) [GSK2286096]	0
CNc1nccc(-c2c(-c3ccc(F)cc3)ncn2C2CCN(C)CC2)n1 [SB-222903]	0
CS(=O)(=O)CCNCc1ccc(-c2ccc3ncnc(Nc4ccc(OCc5ccccc5)c(Cl)c4)c3c2)o1.Cl [GW574783]	0
COc1cc2c(Nc3cccc(NC(=O)c4ccccc4)c3)ncnc2cc1OCCCN1CCOCC1 [GSK223810]	0
COc1ccc(NC(=O)Nc2ccc(C)c(-c3ccc(C(=O)Nc4ccncc4)cc3)c2)cc1 [GSK1398475]	6
Oc1ccc2ncnc(Nc3ccc(OCc4ccccc4)cc3)c2c1 [GI262866]	17
Fc1ccc(-c2ncn(CCCNCc3ccccc3)c2-c2ccncc2)cc1	7
FC(F)(F)c1ccc(-c2cc(-c3c[nH]nc3-c3ccccn3)ccn2)cc1 [GW599550]	13

Each molecule was assayed on CSNK1G3. Conditions: concentration: 1 μM, replicates: in singlicate; n = 1.

SMILES	%Inh [%]
Clc1cc(Nc2ncnc3cc[nH]c23)ccc1OCc1ccccn1	0
O=C(Nc1ccccc1F)NC1CCN(c2ccnc(Nc3ccc(F)cc3)n2)C1 (stereo not drawn) [GSK1379722]	8
Cc1ccc(O)cc1Nc1cc(C(F)(F)F)nc2ccc(-c3ccncc3)cc12 [GW630823]	5
C[C@@H]1CCN(C(=O)CO)C[C@@H]1N(C)c1ncnc2[nH]ccc12	10
Cn1cc(-c2ccc3c(c2)CCN3C(=O)Cc2cccc(C(F)(F)F)c2)c2c(N)ncnc21 [GSK2606414]	17
Cl.Cn1ccc(-c2cccc(Nc3ccnc4cc(-c5nccs5)ccc34)c2)n1 [GW525701]	0
CCc1nc(-c2cccc(N(C)S(=O)(=O)c3ccccc3)c2)c(-c2ccnc(Nc3ccc(N4CCN(C(C)=O)CC4)nc3)n2)s1 [GSK1645895]	26
CN1CCC(n2cnc(-c3ccc(F)cc3)c2-c2ccnc(NC3CCNCC3)n2)CC1 [SB-229482]	0
Nc1nc(-c2cccnc2)c(-c2ccnc3ccccc23)s1 [GW684083]	13
O=C(CCO)NCCn1ccc2ncnc(Nc3ccc(Oc4cccc(C(F)(F)F)c4)c(Cl)c3)c21	0
O=C(NCCCN1CCCC1=O)c1cnc(NCc2cc(Cl)ccc2Cl)nc1NC1CCNCC1	0
Fc1ccc(Nc2nccc(-c3c(-c4ccc(Cl)cc4)nn4ncccc34)n2)cc1F [GW829058]	0
c1ccc(-c2ccc3c(-c4ccnc(Nc5ccc6c(c5)OCCO6)n4)cnn3n2)cc1 [GW818941]	27
O=C(Nc1ccccc1)Nc1ccc(Oc2ccc3nccn3n2)cc1	29
CN1c2ccc(-c3ccc(C(=O)NCCO)cc3)cc2-c2[nH]ncc2S1(=O)=O	6
CSc1ccc(NC2=C(c3ccccc3Cl)C(=O)NC2=O)cc1 [SB-342411]	0
CS(=O)(=O)CCNCc1nc(-c2ccc3ncnc(Nc4ccc(OCc5cccc(F)c5)c(Cl)c4)c3c2)cs1.Cl [GW583340]	24
Cl.c1ccc(Cn2ccc3cc(Nc4ncnc5ccccc45)ccc32)cc1 [GW275568]	22

SMILES	%Inh [%]
Nc1nccc2scc(-c3ccc4c(c3)CCN4C(=O)Cc3cc(F)ccc3F)c12 [GSK2587663]	10
Fc1cccc(COc2ccc(Nc3ncnc4sc(-c5ccc[nH]5)cc34)cc2Cl)c1 [GW707818]	31
Clc1ccc(-c2cc(-c3c[nH]nc3-c3ccccn3)ccn2)cc1 [GW681251]	0
Cc1cc(N2CCC(NS(=O)(=O)c3ccc(F)cc3)CC2)nc(Nc2cccc(C#N)c2)n1.O=C(O)C(F)(F)F [GSK1653537]	15
Cl.c1ccc(Cn2ncc3cc(Nc4ncnc5ccccc45)ccc32)cc1 [GW273749]	30
O=c1cc(N2CCOCC2)nc2n(Cc3cccc(Cl)c3)ccn12 [GSK2296823]	23
COc1ccc(NC(=O)c2ccc(-c3cc(-c4nnc(C)o4)ccc3C)cc2)cc1 [GW595885]	14
Cc1ccc(NC(=O)c2cccc(C#N)c2)cc1-c1ccc(C(=O)Nc2ccncc2)cc1 [GSK1398463]	41
FC(F)(F)c1ccc(-c2nn3ncccc3c2-c2ccnc(Nc3cccc(C(F)(F)F)c3)n2)cc1 [GW828205]	2
CCn1c(-c2ccncc2)nc2cnccc21 [SB-735216]	4
CC(C)(C)OC(=O)NC1CCCN(c2cc(-c3ccc4c(N)n[nH]c4c3)nc(N)n2)C1 (stereo not drawn) [GSK2286096]	24
CNc1nccc(-c2c(-c3ccc(F)cc3)ncn2C2CCN(C)CC2)n1 [SB-222903]	0
CS(=O)(=O)CCNCc1ccc(-c2ccc3ncnc(Nc4ccc(OCc5ccccc5)c(Cl)c4)c3c2)o1.Cl [GW574783]	6
COc1cc2c(Nc3cccc(NC(=O)c4ccccc4)c3)ncnc2cc1OCCCN1CCOCC1 [GSK223810]	18
COc1ccc(NC(=O)Nc2ccc(C)c(-c3ccc(C(=O)Nc4ccncc4)cc3)c2)cc1 [GSK1398475]	44
Oc1ccc2ncnc(Nc3ccc(OCc4ccccc4)cc3)c2c1 [GI262866]	38
Fc1ccc(-c2ncn(CCCNCc3ccccc3)c2-c2ccncc2)cc1	20
FC(F)(F)c1ccc(-c2cc(-c3c[nH]nc3-c3ccccn3)ccn2)cc1 [GW599550]	13

Reference: publication PMC5540273 (PLoS ONE, 2017)
